Inconclusive results are not listed. Values without a mark were called inactive.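 Rule for the calls: active = cell viability at or below a set limit in both duplicate runs, the limit being the all-compound median minus 4 SD (cut at about 23% in these data, passing the limit was not always enough); inconclusive = no clear call, values can overlap the other calls; inactive = the rest.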
Experiment: viability of HCT116 without oncogenic beta-catenin – human colon tumor cells, pilot screen (AID 823);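 note: 0% = wells killed by 20 µM Hyamine and 100% = untreated DMSO cell wells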
Details: HCT116 beta-catenin knockout viability, CellTiter-Glo, 60 h; at 10 µM; active compounds read low

Structure (SMILES)	viability
CCCc1cc(C(=O)Nc2ccccc2SC)no1	100%
Cc1ccc(C(=O)OCC(=O)Nc2ccc3c(c2)OCO3)o1	97.6%
COC(=O)C(C#N)C(=C1C(=O)CC(C)(C)CC1=O)c1ccc(O)cc1 (stereo not given)	97.5%
COC(=O)c1cc(OC)c(OC)cc1NC(=O)c1ccc(Br)o1	96%
COc1cccc(NC(=O)CSc2nnc(Cc3cccn3C)n2-c2ccc(F)cc2)c1	88.9%
CCOc1ccc(N(CC(=O)OC)S(=O)(=O)c2ccc(OC)c(OC)c2)cc1	99.9%
COC(=O)C1=C(C)NC(C)=C(C(=O)OC)C1C1CC=CCC1 (stereo not given)	90.4%
CCCCCn1c(=O)[nH]c2cc(C(=O)NCCN3CCOCC3)ccc2c1=O	92.5%
COc1ccccc1OCC(=O)N1CCN(c2ccccc2OC)CC1	96.9%
COc1cccc(-c2nc(CS(=O)(=O)CC(=O)N3CCN(c4ccccn4)CC3)c(C)o2)c1	73.3%
CC1C(=O)C(C)C(c2cccs2)NC1c1cccs1 (stereo not given)	87.3%
COc1ccc(N2C(=O)CCC(C(=O)N3CCCCC3)C2c2ccc(OC)c(OC)c2)cc1 (stereo not given)	105%
COc1cccc(NC(=O)c2nc3nc(C)cc(C(F)F)n3n2)c1	107%
O=C(NCCN1CCOCC1)c1ccc2c(c1)N(Cc1ccccc1F)C(=O)CS2	102%
CCn1cc(C(=O)NCc2ccccc2OC)c(=O)c2cc(S(=O)(=O)N(C)C)ccc21	87.1%
